Experimental data as given in PubChem BioAssay.
The source made the active and inactive calls.

What was measured:
[1] = system: Human papillomavirus type 1a protein E7 (residues 44-93); assay: HPV1a E7 fragment binders on microarrays, primary screen, biochemical, small-molecule microarray, residues 44-93, 635 nm fluorescence (AID 1108); conditions: small-molecule microarray binding, fluorescence 635 nm; higher = more signal;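 note: E7 fragment applied at 1 µg/mL in TBST for 1 h at 4 C; score combines spot fluorescence with its signal to noise ratio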
[2] = modulators of HCV replicon luciferase signal, primary screen, HCV replication inhibitor project, Huh7 cells, luciferase reporter (AID 1109); conditions: 48 h, higher = more signal;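 note: huh7 hepatoma cells harbouring a luciferase neomycin HCV replicon reporter; luciferase luminescence as measure of HCV replicon replication; test concentration not given here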
[3] = biological target: Left-right determination factor 2 (Homo sapiens) (UniProt O00292); assay: LEFTY2 binders on small-molecule microarrays, primary screen, biochemical, small-molecule microarray, 635 nm fluorescence scan (AID 1110); conditions: LEFTY2 binding, higher = more signal
Chain of Left-right determination factor 2 (Homo sapiens) (O00292 whole entry, looked up): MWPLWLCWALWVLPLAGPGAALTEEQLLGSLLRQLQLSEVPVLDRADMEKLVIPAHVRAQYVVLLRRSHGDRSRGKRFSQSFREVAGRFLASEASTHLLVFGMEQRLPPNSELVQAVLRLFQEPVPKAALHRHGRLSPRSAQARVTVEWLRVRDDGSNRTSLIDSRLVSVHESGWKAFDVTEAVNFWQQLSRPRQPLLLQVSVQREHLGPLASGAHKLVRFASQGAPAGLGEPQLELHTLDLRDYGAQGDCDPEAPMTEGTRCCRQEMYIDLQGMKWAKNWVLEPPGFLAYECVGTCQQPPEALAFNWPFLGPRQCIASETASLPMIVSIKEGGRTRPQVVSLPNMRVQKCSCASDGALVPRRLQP

[4] = biological target: Calmodulin-1 (Homo sapiens) (UniProt P0DP23); assay: CALM1 binders on microarrays, EGTA buffer, profiling panel, biochemical, small-molecule microarray, Cy5-labelled CALM1 (AID 1111); conditions: Cy5-CALM1 binding fluorescence, higher = more signal;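 note: labelled calmodulin applied in Tris saline Tween buffer holding calcium plus EGTA and DTT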
[5] = biological target: Calmodulin-1 (Homo sapiens) (UniProt P0DP23); assay: calcium-bound CALM1 binders on microarrays, profiling panel, artefact control for SMM control-protein annotation, biochemical, small-molecule microarray, Cy5-labelled CALM1, plus calcium (AID 1112); conditions: Cy5-CALM1 binding fluorescence, higher = more signal;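 note: score merges spot fluorescence with signal to noise from triplicate slides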
[6] = small-molecule microarray binders of probe aWnt5a, primary screen, biochemical, biotinylated probe, 635/667 nm fluorescence (AID 1113); conditions: higher = more signal;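 note: score merges 667 nm fluorescence intensity with signal-to-noise per printed feature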
[7] = small-molecule microarray binders of probe aShh, primary screen, biochemical, biotinylated probe, 635/667 nm fluorescence (AID 1114); conditions: higher = more signal;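 note: probe is biotin-labelled aShh protein from a stem cell growth factor screen; measures binding of labelled protein to compounds printed on the slide; score merges feature fluorescence at 667 nm with signal-to-noise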
[8] = small-molecule microarray binders of probe aNog, primary screen, biochemical, biotinylated probe, 635/667 nm fluorescence (AID 1115); conditions: higher = more signal;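 note: probe is biotinylated aNog protein used at 0.15 µg/mL for 1 h at 4 C; z-score combines 667 nm fluorescence of each spot with its signal to noise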
[9] = biological target: Torsin-1A-interacting protein 1 (Homo sapiens) (UniProt Q5JTV8); assay: LAP1 binders from COS7 cell lysate, primary screen, small-molecule microarray, 635/667 nm fluorescence (AID 1116); conditions: COS7-hLAP1 lysate binding, 635 nm fluorescence, higher = more signal
Chain of Torsin-1A-interacting protein 1 (Homo sapiens) (Q5JTV8 whole entry, looked up): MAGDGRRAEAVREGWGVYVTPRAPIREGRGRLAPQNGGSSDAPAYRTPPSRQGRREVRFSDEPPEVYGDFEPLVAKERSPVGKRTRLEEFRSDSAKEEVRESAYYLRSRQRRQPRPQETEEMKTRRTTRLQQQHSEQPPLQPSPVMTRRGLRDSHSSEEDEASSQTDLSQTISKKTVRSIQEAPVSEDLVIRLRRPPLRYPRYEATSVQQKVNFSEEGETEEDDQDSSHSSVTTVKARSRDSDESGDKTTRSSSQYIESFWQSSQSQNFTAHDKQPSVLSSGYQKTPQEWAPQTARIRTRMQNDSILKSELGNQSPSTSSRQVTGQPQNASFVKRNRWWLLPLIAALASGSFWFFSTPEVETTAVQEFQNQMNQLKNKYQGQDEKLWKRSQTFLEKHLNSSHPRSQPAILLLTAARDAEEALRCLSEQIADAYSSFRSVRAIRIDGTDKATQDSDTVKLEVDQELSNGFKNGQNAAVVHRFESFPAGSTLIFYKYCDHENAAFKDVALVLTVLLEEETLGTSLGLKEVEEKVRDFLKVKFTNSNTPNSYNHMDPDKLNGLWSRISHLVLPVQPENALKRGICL

[10] = biological target: Alpha-bungarotoxin (Bungarus multicinctus) (UniProt P60615); assay: alpha-bungarotoxin binders on microarray, profiling panel, artefact control for SMM control protein annotation, biochemical, small-molecule microarray, Alexa647 label, 635/667 nm fluorescence (AID 1117); conditions: alpha-BTX-A647 binding fluorescence, higher = more signal
Chain of Alpha-bungarotoxin (Bungarus multicinctus) (P60615 whole entry, looked up): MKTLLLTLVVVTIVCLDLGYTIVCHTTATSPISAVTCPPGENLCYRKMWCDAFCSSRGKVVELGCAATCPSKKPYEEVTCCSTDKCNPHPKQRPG

[11] = biological target: Albumin (Bos taurus) (UniProt P02769); assay: bovine serum albumin binders on microarray, profiling panel, artefact control for SMM control protein annotation, biochemical, small-molecule microarray, Alexa647 label, 635/667 nm fluorescence (AID 1118); conditions: BSA-A647 binding, fluorescence 635 nm, higher = more signal;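 note: score merges 667 nm emission intensity and signal-to-noise per printed compound spot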
Chain of Albumin (Bos taurus) (P02769 whole entry, looked up): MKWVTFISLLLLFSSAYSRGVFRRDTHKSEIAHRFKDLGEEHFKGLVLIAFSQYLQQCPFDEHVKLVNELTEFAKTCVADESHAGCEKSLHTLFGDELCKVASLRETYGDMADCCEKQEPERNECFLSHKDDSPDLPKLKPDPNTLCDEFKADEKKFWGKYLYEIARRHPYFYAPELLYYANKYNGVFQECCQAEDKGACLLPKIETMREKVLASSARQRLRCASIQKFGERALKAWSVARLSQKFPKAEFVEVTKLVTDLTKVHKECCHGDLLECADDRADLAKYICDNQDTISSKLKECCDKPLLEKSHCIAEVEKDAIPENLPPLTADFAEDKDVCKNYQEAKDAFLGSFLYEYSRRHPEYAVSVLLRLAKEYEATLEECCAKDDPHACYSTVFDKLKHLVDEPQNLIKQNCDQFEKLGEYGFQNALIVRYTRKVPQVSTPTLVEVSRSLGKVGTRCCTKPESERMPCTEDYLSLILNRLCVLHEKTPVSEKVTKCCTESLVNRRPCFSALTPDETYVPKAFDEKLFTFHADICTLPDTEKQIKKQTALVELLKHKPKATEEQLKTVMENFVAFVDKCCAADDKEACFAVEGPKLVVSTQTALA

[12] = small-molecule microarray binders of probe aXIP, primary screen, biochemical, NeuroSMM set, 635/667 nm fluorescence (AID 1119); conditions: higher = more signal, called active from +8 up or from −8 down;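 note: probe is the protein aXip251-270 applied at 1 µg/mL to compound-printed slides; binding of probe to printed compounds measured as 667 nm fluorescence plus signal to noise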
[13] = small-molecule binders of probe aNOTCH3, primary screen, biochemical, small-molecule microarray, 635/667 nm fluorescence (AID 1120); conditions: higher = more signal;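 note: probe is a biotin-tagged antibody raised against NOTCH3 rather than NOTCH3 protein; score merges spot fluorescence near 667 nm with spot signal to noise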
[14] = small-molecule binders of probe aNOTCH2, primary screen, biochemical, small-molecule microarray, 635/667 nm fluorescence (AID 1121); conditions: higher = more signal;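 note: score merges feature fluorescence read at 667 nm with its signal to noise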
[15] = biological target: Carbonic anhydrase 2 (Homo sapiens) (UniProt P00918); assay: CAII small-molecule binders, profiling panel, biochemical, small-molecule microarray, Alexa647-labelled CAII (AID 1122); conditions: CAII-A647 binding fluorescence, higher = more signal
[16] = COS7 lysate on small-molecule microarray, probe aHis, 635 nm (AID 1123); conditions: COS7 cell lysate, fluorescence, higher = more signal;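 note: z-score combines 667nm fluorescence intensity with signal-to-noise per printed compound spot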
[17] = compound binding in COS7 lysate, probe aLAP1, primary screen, cell lysate, small-molecule microarray (AID 1124); conditions: probe aLAP1, fluorescence, higher = more signal;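 note: lysate comes from COS7 cells expressing LAP1 and is applied at 0.3 µg/mL; score merges spot fluorescence near 667 nm with signal-to-noise over triplicate slides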
[18] = system: Sam68 (KHDRBS1); assay: Sam68 small-molecule binders, primary screen, biochemical, small-molecule microarray, 635 nm fluorescence (AID 1125); conditions: small-molecule microarray binding, higher = more signal;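 note: score merges 667 nm channel intensity with signal to noise over triplicate slides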
[19] = system: Chordin-like protein 2 (CHRDL2); assay: CHRDL2 small-molecule binders, primary screen, biochemical, small-molecule microarray, 635 nm fluorescence (AID 1126); conditions: small-molecule microarray binding, fluorescence 635 nm; higher = more signal;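 note: printed compound slides probed with Chrdl2 protein at 4 µg/mL for 1 h at 4 C; score merges 667 nm emission intensity with signal to noise over three replicate slides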
[20] = biological target: Concanavalin-A (Canavalia ensiformis) (UniProt P02866); assay: ConA small-molecule binders, primary screen, artefact control for SMM control protein annotation, biochemical, small-molecule microarray, Alexa647 label, 635 nm (AID 1127); conditions: ConA-A647 binding fluorescence, higher = more signal;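 note: z combines 667 nm emission intensity with signal-to-noise across three replicate slides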
Chain of Concanavalin-A (Canavalia ensiformis) (P02866 whole entry, looked up): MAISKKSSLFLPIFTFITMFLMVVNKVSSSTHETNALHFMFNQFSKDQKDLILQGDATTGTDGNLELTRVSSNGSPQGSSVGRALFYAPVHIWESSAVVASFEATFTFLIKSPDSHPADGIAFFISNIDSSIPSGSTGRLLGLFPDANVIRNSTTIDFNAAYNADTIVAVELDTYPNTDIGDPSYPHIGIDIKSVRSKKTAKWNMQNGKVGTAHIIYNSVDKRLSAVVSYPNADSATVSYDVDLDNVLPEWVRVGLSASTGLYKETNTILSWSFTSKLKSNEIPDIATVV

Compound | composite z-score [1] | z-score [2] | composite z-score [3] | composite z-score [4] | composite z-score [5] | composite z-score [6] | composite z-score [7] | composite z-score [8] | composite z-score [9] | composite z-score [10] | composite z-score [11] | composite Z-score [12] | composite z-score [13] | composite z-score [14] | composite z-score [15] | composite z-score [16] | composite z-score [17] | composite z-score [18] | composite z-score [19] | composite z-score [20]
CCOC(=O)NN=C1C[C@@H](O)[C@@H](O)[C@@H]2[C@@H]3C(=O)N(CC)C(=O)[C@@H]3CC[C@@H]12 | 0.788 | -0.161 | 0.651 | -0.21 | -0.264 | -0.118 | -0.0977 | -0.213 | 0.197 | 0.595 | 0.338 | 0.112 (inactive) | -0.0864 | -0.125 | 0.735 | 0.472 | -0.0313 | 0.976 | 0.0151 | 0.481
CC(C)CON=C1[C@H]2CCn3c(=O)n(-c4ccccc4)c(=O)n3[C@H]2[C@H](O)[C@@H]2O[C@H]12 | -0.626 | -2.53 | 0.598 | -0.148 | -0.687 | -0.291 | -0.267 | -0.269 | 0.14 | 0.0478 | 0.348 | 0.131 (inactive) | -0.0193 | 0.0145 | -0.0152 | -0.497 | -0.544 | -0.589 | 0.762 | 0.0834
COc1ccc([Si](C)(C)[C@H]2[C@H](CCO)O[C@@]3(C(=O)N(Cc4cccc(NC(=O)[C@H](C)O)c4)c4ccccc43)[C@@H]2C)cc1 | 1.39 | -5.13 | 0.383 | 0.922 | -0.14 | -0.101 | 0.0144 | -0.074 | 0.798 | 1.36 | 0.564 | 1.49 (inactive) | 0.0306 | -0.13 | 0.395 | 1.55 | 0.335 | 1.27 | 0.189 | 1.11
CC(C)[C@H](NC(=O)OC(C)(C)C)[C@@H](O)CC(=O)OC(C)(C)C | -2.46 | -0.59 | -0.428 | -0.32 | -0.275 | -0.0977 | -0.147 | -0.241 | -0.68 | -0.232 | -0.493 | 0.0831 (inactive) | -0.235 | -0.144 | -0.602 | -0.361 | -0.202 | -1.73 | -0.646 | -0.744
CC(=O)OC[C@H]1O[C@H](CCON=C(C)CCN2CCc3nc(-c4ccccc4)c(-c4ccccc4)cc3C2)C=C[C@@H]1OC(C)=O | 1.26 | -1.58 | 0.0439 | -0.205 | -0.174 | -0.0748 | -0.0425 | -0.273 | 0.624 | 1.57 | 0.768 | 0.607 (inactive) | 0.146 | -0.0877 | 0.181 | 0.761 | 0.466 | 0.975 | -0.0682 | -0.0278
COc1ccc(-c2nc3c(c4c2C[C@H](C)OC4)CN(CCC(C)C)CC3)cc1 | 1.35 | -0.257 | 0.6 | 0.518 | 0.038 | -0.0239 | 0.123 | -0.131 | 0.269 | 0.615 | 0.556 | 0.292 (inactive) | -0.166 | -0.0167 | 0.441 | 0.455 | -0.177 | 1.23 | 0.348 | 0.928
